Assay results from PubChem BioAssay (EPA / NIEHS).
Calls of active or inactive are those of the source. The calls were made as follows: active = hit-call score of the fitted dose curve at least 0.9, where 1 is the maximum; inactive = score below 0.9.

Experiments:
[1] = read-out: Human Leukocyte Antigen - DR isotype (HLADR), HLA-DRA (gene 3122); assay: BSK_BE3C_HLADR: BioMAP Diversity Plus: BE3C Assay for Human Leukocyte Antigen - DR isotype (HLADR) Biomarker Activity (AID 2283032); settings: primary human bronchial epithelial cells; actives raise or lower the signal
How it was run: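 Cell-surface HLA-DR ELISA readout at 24 h after dosing in the BE3C primary human lung bronchial epithelial system; gain or loss of signal against DMSO, with parallel sulforhodamine B staining of total protein for overt cytotoxicity.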

[2] = read-out: Interferon-gamma inducible Protein 10 (IP10), CXCL10 (gene 3627); assay: BSK_BE3C_IP10: BioMAP Diversity Plus: BE3C Assay for Interferon-gamma inducible Protein 10 (IP10) Biomarker Activity (AID 2283034); settings: primary human bronchial epithelial cells; actives raise or lower the signal
How it was run: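 IP-10 quantified by ELISA in human primary bronchial epithelial cell cultures at 24 hours post-dosing. Gain or loss of signal fitted relative to DMSO; parallel SRB staining assessed overt cytotoxicity.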

[3] = read-out: Monokine induced gamma interferon (MIG), CXCL9 (gene 4283); assay: BSK_BE3C_MIG: BioMAP Diversity Plus: BE3C Assay for Monokine induced gamma interferon (MIG) Biomarker Activity (AID 2283035); settings: primary human bronchial epithelial cells; actives raise or lower the signal
How it was run: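 Dose cells (human primary bronchial epithelial), incubate 24 h, quantify MIG by ELISA, then fit concentration–response in both directions relative to DMSO control.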

[4] = read-out: Transforming growth factor beta 1 (TGFb1), TGFB1 (gene 7040); assay: BSK_BE3C_TGFb1: BioMAP Diversity Plus: BE3C Assay for Transforming growth factor beta 1 (TGFb1) Biomarker Activity (AID 2283036); settings: primary human bronchial epithelial cells; actives raise or lower the signal
How it was run: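 ELISA readout of TGF-b1 from human lung bronchial epithelial primary cells, taken 24 h post-treatment. Gain or loss of signal fitted relative to DMSO baseline, with parallel SRB staining for overt cytotoxicity.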

[5] = read-out: Plasminogen activator inhibitor-1 (PAI1), SERPINE1 (gene 5054); assay: BSK_BE3C_PAI1: BioMAP Diversity Plus: BE3C Assay for Plasminogen activator inhibitor-1 (PAI1) Biomarker Activity (AID 2283037); settings: primary human bronchial epithelial cells; actives raise or lower the signal
How it was run: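 PAI-1 was measured by ELISA in human primary bronchial epithelial cultures 24 h after chemical dosing, with cytotoxicity checked by SRB total-protein staining in parallel cultures. Activity was fitted in both directions relative to DMSO.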

[6] = read-out: urokinase plasminogen activator (uPA), PLAU (gene 5328); assay: BSK_BE3C_uPA: BioMAP Diversity Plus: BE3C Assay for urokinase plasminogen activator (uPA) Biomarker Activity (AID 2283038); settings: primary human bronchial epithelial cells; actives raise or lower the signal
How it was run: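 Measured by ELISA: uPA from human primary bronchial epithelial cells 24 h after chemical treatment. Values derive from bidirectional curve fitting with DMSO serving as negative control. Total protein by SRB staining in parallel wells flagged overt cytotoxicity.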

[7] = read-out: Urokinase-type plasminogen activator receptor (uPAR), PLAUR (gene 5329); assay: BSK_BE3C_uPAR: BioMAP Diversity Plus: BE3C Assay for Urokinase-type plasminogen activator receptor (uPAR) Biomarker Activity (AID 2283039); settings: primary human bronchial epithelial cells; actives raise or lower the signal
How it was run: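 uPAR levels were measured by ELISA after 24 h compound treatment of primary human bronchial epithelial cells, fitted in both directions relative to DMSO. Parallel SRB staining served as the cytotoxicity read-out.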

[8] = read-out: Interleukin-6 (IL6), IL6 (gene 3569); assay: BSK_CASM3C_IL6: BioMAP Diversity Plus: CASM3C Assay for Interleukin-6 (IL6) Biomarker Activity for (AID 2283040); settings: primary human coronary artery smooth muscle cells; actives raise or lower the signal
[9] = read-out: Tissue plasminogen activator (tPA), PLAT (gene 5327); assay: BSK_BE3C_tPA: BioMAP Diversity Plus: BE3C Assay for Tissue plasminogen activator (tPA) Biomarker Activity (AID 2283041); settings: primary human bronchial epithelial cells; actives raise or lower the signal
How it was run: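 tPA measured by ELISA 24 h after dosing human primary bronchial epithelial cells (BE3C system). Changes in either direction were fitted against DMSO. Parallel cultures were stained with SRB to flag overt cytotoxicity.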

[10] = read-out: Interleukin-8 (IL8), CXCL8 (gene 3576); assay: BSK_CASM3C_IL8: BioMAP Diversity Plus: CASM3C Assay for Interleukin-8 (IL8) Biomarker Activity (AID 2283042); settings: primary human coronary artery smooth muscle cells; actives raise or lower the signal;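 also: IL-8 protein level quantified by ELISA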
[11] = read-out: Human Leukocyte Antigen - DR isotype (HLADR), HLA-DRA (gene 3122); assay: BSK_CASM3C_HLADR: BioMAP Diversity Plus: CASM3C Assay for Human Leukocyte Antigen - DR isotype (HLADR) Biomarker Activity (AID 2283043); settings: primary human coronary artery smooth muscle cells; actives raise or lower the signal;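 also: cell-surface HLA-DR protein level quantified by ELISA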
[12] = read-out: Macrophage colony-stimulating factor (MCSF), CSF1 (gene 1435); assay: BSK_CASM3C_MCSF: BioMAP Diversity Plus: CASM3C Assay for Macrophage colony-stimulating factor (MCSF) Biomarker Activity (AID 2283044); settings: primary human coronary artery smooth muscle cells; actives raise or lower the signal;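 also: M-CSF protein amount quantified by ELISA after 24 h exposure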
[13] = read-out: Low-density lipoprotein receptor (LDLR), LDLR (gene 3949); assay: BSK_CASM3C_LDLR: BioMAP Diversity Plus: CASM3C Assay for Low-density lipoprotein receptor (LDLR) Biomarker Activity (AID 2283045); settings: primary human coronary artery smooth muscle cells; actives raise or lower the signal;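 also: LDLR protein level on the cell surface quantified by ELISA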
[14] = read-out: Monocyte Chemoattractant Protein-1 (MCP1), CCL2 (gene 6347); assay: BSK_CASM3C_MCP1: BioMAP Diversity Plus: CASM3C Assay for Monocyte Chemoattractant Protein-1 (MCP1) Biomarker Activity (AID 2283046); settings: primary human coronary artery smooth muscle cells; actives raise or lower the signal;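 also: MCP-1 level quantified by ELISA 24 h after dosing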
[15] = BSK_CASM3C_Proliferation: Cell Proliferation Assessment in the BioMAP Diversity Plus: CASM3C Assay (AID 2283047); settings: primary human coronary artery smooth muscle cells;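 also: sulforhodamine B total protein stain as relative cell number at 560 nm; sub-confluent cells exposed 48 h before staining; fitted both ways against DMSO so gain or loss of cell number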
[16] = read-out: Monokine induced gamma interferon (MIG), CXCL9 (gene 4283); assay: BSK_CASM3C_MIG: BioMAP Diversity Plus: CASM3C Assay for Monokine induced gamma interferon (MIG) Biomarker Activity (AID 2283048); settings: primary human coronary artery smooth muscle cells; actives raise or lower the signal;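 also: MIG protein level measured by ELISA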
[17] = read-out: serum amyloid A (SAA), SAA1 (gene 6288); assay: BSK_CASM3C_SAA: BioMAP Diversity Plus: CASM3C Assay for serum amyloid A (SAA) Biomarker Activity (AID 2283049); settings: primary human coronary artery smooth muscle cells; actives raise or lower the signal;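 also: SAA protein level quantified by ELISA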
[18] = BSK_CASM3C_SRB: Viability Assessment in the BioMAP Diversity Plus: CASM3C Assay (AID 2283050); settings: primary human coronary artery smooth muscle cells
[19] = read-out: Thrombomodulin, THBD (gene 7056); assay: BSK_CASM3C_Thrombomodulin: BioMAP Diversity Plus: CASM3C Assay for Thrombomodulin Biomarker Activity (AID 2283051); settings: primary human coronary artery smooth muscle cells; actives raise or lower the signal;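 also: thrombomodulin protein level measured by ELISA 24 h after dosing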
[20] = read-out: Vascular cell adhesion molecule 1 (VCAM1), VCAM1 (gene 7412); assay: BSK_4H_VCAM1: BioMAP Diversity Plus: 4H Assay for Vascular cell adhesion molecule 1 (VCAM1) Biomarker Activity (AID 2283033); settings: primary human endothelial cells (HUVEC); actives raise or lower the signal
How it was run: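 VCAM-1 ELISA read 24 h after chemical dosing of HUVEC in the BioMAP 4H system, with gain or loss of signal fitted relative to DMSO. Parallel SRB staining (560 nm) checked overt cytotoxicity.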

Measured: AC50

NC=O
not listed: [20]
inactive: all other assays above

CCCCc1nc2cccnc2n1Cc1ccc(-c2ccccc2-c2nnn[nH]2)cc1
not listed: [2]
inactive: all other assays above

Cc1c(C)c2c(c(C)c1O)CCC(C)(COc1ccc(CC3SC(=O)NC3=O)cc1)O2 (configuration not stated)
active: [1] 15.2 µM | [20] 31.8 µM | [3] 31.8 µM | [4] 26.2 µM | [5] 14.7 µM | [6] 15.3 µM | [7] 29.6 µM | [9] 9.19 µM | [15] 6.88 µM | [19] 5.08 µM
inactive: [8] | [10] | [11] | [12] | [13] | [14] | [16] | [17] | [18]

Cn1cnc2c1c(=O)[nH]c(=O)n2C
not listed: [20]
inactive: all other assays above

Cc1occc(=O)c1O
not listed: [20]
inactive: all other assays above

COC(=O)CCC(=O)OC
not listed: [2]
inactive: all other assays above

CC(=O)O[C@]1(C(C)=O)CC[C@H]2[C@@H]3C=C(Cl)C4=CC(=O)[C@@H]5C[C@@H]5[C@]4(C)[C@H]3CC[C@@]21C
active: [1] 19.3 µM | [2] 33.4 µM | [3] 31 µM | [4] 31.5 µM | [5] 20 µM | [6] 38.2 µM | [7] 32.4 µM | [9] 34.9 µM
not listed: [17]
inactive: all other assays above

CN(C)CCCN(C)CCCN(C)C
not listed: [20]
inactive: all other assays above

O=C(Oc1ccccc1)c1cccc(C(=O)Oc2ccccc2)c1
not listed: [20]
inactive: all other assays above

CCOCCOCCO
not listed: [2]
inactive: all other assays above

CC(C)(C)c1ccccc1
not listed: [2]
inactive: all other assays above

CC(C)(O)c1ccc(CNC(=O)c2cccnc2Oc2ccc(F)cc2)cc1
active: [11] 2.12 µM
not listed: [2]
inactive: all other assays above

CC(C)OC(=O)C(C)(C)Oc1ccc(C(=O)c2ccc(Cl)cc2)cc1
active: [20] 17 µM | [13] 20 µM | [19] 11 µM
not listed: [2]
inactive: all other assays above

O=C(NS(=O)(=O)/C=C/c1cccs1)c1ccc(F)cc1Br
active: [15] 5.22 µM
not listed: [2]
inactive: all other assays above

CC(C)c1cccc(C(C)C)c1
not listed: [20]
inactive: all other assays above

O=C1O[C@H]([C@H](O)CO)C(O)=C1O
not listed: [20]
inactive: all other assays above

O=C1c2c(O)cccc2Cc2cccc(O)c21
active: [15] 9.85 µM
not listed: [2]
inactive: all other assays above

Nc1nc(=S)c2[nH]cnc2[nH]1
active: [13] 3.72 µM | [15] 4.67 µM
not listed: [20]
inactive: all other assays above

S=c1[nH]c2ccccc2s1
active: [12] 9.81 µM | [19] 8.08 µM
not listed: [2]
inactive: all other assays above

C#CC(O)C(CC)CCCC (configuration not stated)
active: [15] 37 µM
not listed: [2]
inactive: all other assays above

COc1ccc(C(=O)Nc2nc3ccccc3c(NCc3ccccc3)c2C#N)cc1
active: [13] 9.66 µM
not listed: [20]
inactive: all other assays above

C=CCCCCCCCCCCCC
inactive: all assays above

O=C1NC(=O)C(c2ccccc2)(c2ccccc2)N1
not listed: [2]
inactive: all other assays above

CC(COCC(C)OC(=O)c1ccccc1)OC(=O)c1ccccc1 (configuration not stated)
not listed: [20]
inactive: all other assays above

CCCCCCCCCCCCCCOS(=O)(=O)O
active: [1] 20 µM | [2] 17.4 µM | [3] 34.2 µM | [4] 30.5 µM | [5] 20 µM | [6] 28.6 µM | [7] 16.1 µM | [9] 18.8 µM
not listed: [20]
inactive: all other assays above

CC(=O)[C@@]1(O)CC[C@H]2[C@@H]3CCC4=CC(=O)CC[C@]4(C)[C@H]3CC[C@@]21C
active: [8] 29.5 µM
not listed: [2]
inactive: all other assays above

O=C(O)CC(O)(CC(=O)O)C(=O)O
not listed: [2]
inactive: all other assays above

CCCCOC(=O)CCCCC(=O)OCCCC
not listed: [2]
inactive: all other assays above

COC(=O)CCCC(=O)OC
not listed: [2]
inactive: all other assays above
